Where a name gives a salt, the structure may show the parent alone. ± gives the standard deviation of the averaged measurements.
Experiments:
[1] = tested on: Saccharomyces cerevisiae BY4741 SeMeCo community; assay: mean cell size (pixel area) (pixels); higher = larger cells; settings: 10 µM; 24 h; SM minimal medium
Procedure, shortened: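 A Saccharomyces cerevisiae BY4741 community carrying four plasmids, each with a fluorescent marker and each complementing one auxotrophy, was exposed for 24 h to drug at a final 10 µM in SM medium in acoustically predosed 384-well plates. The overnight preculture (OD600 = 1.0) was diluted to OD600 = 0.3 before 70 µl was added per well. Cells were then fixed with paraformaldehyde, imaged by automated confocal microscopy and analysed in Harmony to derive mean cell pixel area per well, averaged over 3 replicates. Same SeMeCo high-content imaging drug screen: Selleck FDA-approved drugs at 10 µM, 24 h in SM medium, 384-well plates, 3 replicates.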

[2] = tested on: Saccharomyces cerevisiae BY4741 SeMeCo community; assay: z-score of prototroph abundance vs DMSO median; higher = larger share of this subpopulation than in DMSO controls; settings: 10 µM; 24 h; SM minimal medium; subpopulation (auxotrophy): Prototroph
Procedure, shortened: (§1)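 Scoring was based on each subpopulation's abundance, expressed as a z-score against the vehicle-well median. A Saccharomyces cerevisiae BY4741 community with four plasmids, each restoring one auxotrophy and encoding a distinct fluorescent protein, was pre-grown overnight to OD600 1.0, diluted to 0.3, and added at 70 µl to 384-well plates acoustically predosed with library drugs (10 µM final). It then grew 24 h in minimal SM medium before paraformaldehyde fixation and automated confocal microscopy, with single-auxotroph fluorescent strains setting thresholds and autofluorescence correction.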

[3] = tested on: Saccharomyces cerevisiae BY4741 SeMeCo community; assay: z-score of subpopulation abundance vs DMSO median, subpopulation auxotrophic for M; higher = larger share of this subpopulation than in DMSO controls; settings: 10 µM; 24 h; SM minimal medium; subpopulation (auxotrophy): M
Procedure, shortened: as §1

[4] = tested on: Saccharomyces cerevisiae BY4741 SeMeCo community; assay: z-score of subpopulation abundance vs DMSO median, subpopulation auxotrophic for L; higher = larger share of this subpopulation than in DMSO controls; settings: 10 µM; 24 h; SM minimal medium; subpopulation (auxotrophy): L
Procedure, shortened: as §1

[5] = tested on: Saccharomyces cerevisiae BY4741 SeMeCo community; assay: z-score of subpopulation abundance vs DMSO median, subpopulation auxotrophic for U; higher = larger share of this subpopulation than in DMSO controls; settings: 10 µM; 24 h; SM minimal medium; subpopulation (auxotrophy): U
Procedure, shortened: as §1

[6] = tested on: Saccharomyces cerevisiae BY4741 SeMeCo community; assay: z-score of subpopulation abundance vs DMSO median, subpopulation auxotrophic for H; higher = larger share of this subpopulation than in DMSO controls; settings: 10 µM; 24 h; SM minimal medium; subpopulation (auxotrophy): H
Procedure, shortened: as §1

[7] = tested on: Saccharomyces cerevisiae BY4741 SeMeCo community; assay: z-score of subpopulation abundance vs DMSO median, subpopulation auxotrophic for LU; higher = larger share of this subpopulation than in DMSO controls; settings: 10 µM; 24 h; SM minimal medium; subpopulation (auxotrophy): LU
Procedure, shortened: as §1

[8] = tested on: Saccharomyces cerevisiae BY4741 SeMeCo community; assay: z-score of subpopulation abundance vs DMSO median, subpopulation auxotrophic for LM; higher = larger share of this subpopulation than in DMSO controls; settings: 10 µM; 24 h; SM minimal medium; subpopulation (auxotrophy): LM
Procedure, shortened: as §1

[9] = tested on: Saccharomyces cerevisiae BY4741 SeMeCo community; assay: z-score of subpopulation abundance vs DMSO median, subpopulation auxotrophic for HM; higher = larger share of this subpopulation than in DMSO controls; settings: 10 µM; 24 h; SM minimal medium; subpopulation (auxotrophy): HM
Procedure, shortened: as §1

[10] = tested on: Saccharomyces cerevisiae BY4741 SeMeCo community; assay: z-score of subpopulation abundance vs DMSO median, subpopulation auxotrophic for HL; higher = larger share of this subpopulation than in DMSO controls; settings: 10 µM; 24 h; SM minimal medium; subpopulation (auxotrophy): HL
Procedure, shortened: as §1

[11] = tested on: Saccharomyces cerevisiae BY4741 SeMeCo community; assay: z-score of subpopulation abundance vs DMSO median, subpopulation auxotrophic for HLU; higher = larger share of this subpopulation than in DMSO controls; settings: 10 µM; 24 h; SM minimal medium; subpopulation (auxotrophy): HLU
Procedure, shortened: as §1

[12] = tested on: Saccharomyces cerevisiae BY4741 SeMeCo community; assay: z-score of subpopulation abundance vs DMSO median, subpopulation auxotrophic for HLM; higher = larger share of this subpopulation than in DMSO controls; settings: 10 µM; 24 h; SM minimal medium; subpopulation (auxotrophy): HLM
Procedure, shortened: as §1

[13] = tested on: Saccharomyces cerevisiae BY4741 SeMeCo community; assay: z-score of subpopulation abundance vs DMSO median, subpopulation auxotrophic for HUM; higher = larger share of this subpopulation than in DMSO controls; settings: 10 µM; 24 h; SM minimal medium; subpopulation (auxotrophy): HUM
Procedure, shortened: as §1

[14] = tested on: Saccharomyces cerevisiae BY4741 SeMeCo community; assay: z-score of subpopulation abundance vs DMSO median, subpopulation auxotrophic for LUM; higher = larger share of this subpopulation than in DMSO controls; settings: 10 µM; 24 h; SM minimal medium; subpopulation (auxotrophy): LUM
Procedure, shortened: as §1

[15] = tested on: Saccharomyces cerevisiae BY4741 SeMeCo community; assay: z-score of subpopulation abundance vs DMSO median, subpopulation auxotrophic for HLUM; higher = larger share of this subpopulation than in DMSO controls; settings: 10 µM; 24 h; SM minimal medium; subpopulation (auxotrophy): HLUM
Procedure, shortened: as §1

[16] = tested on: Saccharomyces cerevisiae BY4741 SeMeCo community; assay: z-score of subpopulation abundance vs DMSO median, subpopulation auxotrophic for HU; higher = larger share of this subpopulation than in DMSO controls; settings: 10 µM; 24 h; SM minimal medium; subpopulation (auxotrophy): HU
Procedure, shortened: as §1

[17] = tested on: Saccharomyces cerevisiae BY4741 SeMeCo community; assay: z-score of subpopulation abundance vs DMSO median, subpopulation auxotrophic for UM; higher = larger share of this subpopulation than in DMSO controls; settings: 10 µM; 24 h; SM minimal medium; subpopulation (auxotrophy): UM
Procedure, shortened: as §1

SMILES	mean cell size [1]	z-score of prototroph abundance [2]	z-score of subpopulation abundance [3]	z-score of subpopulation abundance [4]	z-score of subpopulation abundance [5]	z-score of subpopulation abundance [6]	z-score of subpopulation abundance [7]	z-score of subpopulation abundance [8]	z-score of subpopulation abundance [9]	z-score of subpopulation abundance [10]	z-score of subpopulation abundance [11]	z-score of subpopulation abundance [12]	z-score of subpopulation abundance [13]	z-score of subpopulation abundance [14]	z-score of subpopulation abundance [15]	z-score of subpopulation abundance [16]	z-score of subpopulation abundance [17]
Cc1cc(NS(=O)(=O)c2ccc(N)cc2)no1 [Sulfamethoxazole sodium]	12.3 ± 0.35	-0.28	0.79	-0.95	0.7	-0.82	0.09	-1.48	-0.51	-1.13	-1.18	-0.73	1.03	-0.34	-0.74	–	–
CC1(C)S[C@@H]2[C@H](NC(=O)COc3ccccc3)C(=O)N2[C@H]1C(=O)O [Penicillin V potassium salt]	11.8 ± 0.2	0.29	0.91	-1.58	0.95	-1.14	-0.1	0.22	0.44	-0.72	-0.94	-0.74	-0.23	-0.32	–	0.49	0.57
O=C1CCc2ccc(OCCCCN3CCN(c4cccc(Cl)c4Cl)CC3)cc2N1 [Aripiprazole]	12.3 ± 0.16	-0.84	0.38	1.13	0.55	0.82	0.61	1.05	0.47	1.38	1.16	0.77	0.36	1.32	0.56	–	–
COC(=O)C1=C(C)NC(C)=C(C(=O)OC)C1c1ccccc1[N+](=O)[O-] [Nifedipine]	12.5 ± 0.2	-0.35	0.13	0.52	0.12	–	0.14	0.48	-0.14	-0.95	1.29	0.5	-0.1	0.34	–	-0.68	0.26
CC(C)NNC(=O)c1ccncc1 [Iproniazid]	12.4 ± 0.22	-0.56	-0.2	-0.39	1.2	0.01	1.04	0.08	-0.24	–	0.8	-0.85	0.2	0.03	–	0.46	0.66
Nc1nc(N)c2nc(-c3ccccc3)c(N)nc2n1 [Triamterene]	12.6 ± 0.17	–	4.86	3.9	–	2.44	-7.06	5.63	3.53	3.45	-3.55	2.07	-6.05	-4.47	-1.58	–	-9.3
N[C@H]1CONC1=O [L-Cycloserine]	11.54 ± 0.047	-1.74	-3.06	2.81	-0.91	5.08	1.02	1.19	3.92	3.71	4.59	5.24	1.54	1.18	–	1.14	-1.17
C=CC[C@@H]1/C=C(\C)C[C@H](C)C[C@H](OC)[C@H]2O[C@@](O)(C(=O)C(=O)N3CCCC[C@H]3C(=O)O[C@H](/C(C)=C/[C@@H]3CC[C@@H](O)[C@H](OC)C3)[C@H](C)[C@@H](O)CC1=O)[C@H](C)C[C@@H]2OC [Tacrolimus (FK506)]	12.02 ± 0.1	-1.63	2.07	0.71	-0.41	1.87	-1.01	0.93	1.61	1.89	1.27	1.8	1.84	1.93	–	1.08	1.02
Nc1ccc2cc3ccc(N)cc3nc2c1 [Proflavine]	12.11 ± 0.034	6.61	2.16	-7.48	-7.03	4.14	-7.09	-5.35	2.14	-3.92	-4.19	-2.42	-4.57	-4.39	–	-6.17	-7.18
CCOC(=O)c1ccc(N)cc1 [Benzocaine hydrochloride]	12.43 ± 0.056	-0.32	-1.03	-0.9	1.42	-0.31	0.5	-0.93	-0.65	–	-0.85	-0.46	0.44	0.12	0.01	–	0.51
COc1ccccc1OCC(O)CN1CCN(CC(=O)Nc2c(C)cccc2C)CC1 (stereo unspecified) [Ranolazine 2HCl]	12.35 ± 0.013	0.5	-0.08	0.24	-0.29	0.04	0.35	-0.74	-0.18	0.26	-0.68	-0.72	-0.12	–	-0.5	–	-0.16
O=C1OCCN1/N=C/c1ccc([N+](=O)[O-])o1 [Furazolidone]	13.1 ± 0.18	3.52	1.9	2.57	–	3.6	-5.41	1.07	0.39	–	-2.4	-0.06	-3.95	–	-0.24	-5.84	-6.39
NC(=N\CCCCCC/N=C(N)/N=C(\N)Nc1ccc(Cl)cc1)/N=C(\N)Nc1ccc(Cl)cc1 [Chlorhexidine diacetate]	11.5 ± 0.11	–	-2.47	-0.29	–	0.93	-1.43	-0.7	-1.35	1.03	1.21	1.2	-0.61	–	2.97	-0.08	-1.2
COc1cccc(-c2c(C)n(Cc3c(F)cccc3C(F)(F)F)c(=O)n(C[C@H](NCCCC(=O)O)c3ccccc3)c2=O)c1F [Elagolix Sodium]	12.5 ± 0.27	0.61	-0.72	-0.55	0.24	1.38	-0.52	-0.38	-0.13	–	-0.37	-0.27	0.12	-0.77	–	0.74	-0.27
